In PubChem BioAssay AID2685 (National Center for Advancing Translational Sciences (NCATS), 2010):
The whole screen tested about 320,000 compounds, of which about 2,100 (0.66%) were called active. Inconclusive results (about 53%) are left out. The call rests on the fitted dose curve; in most records, active means well fitted inhibition curve with a large enough effect in the signal ratio, with a control signal flat (not every such curve was filed as active); inconclusive means small, poorly fitted or top-dose-only effect, or effect the other way, or a change in a side signal; inactive means flat fitted curve, though single readings scatter; the % refers to the signal ratio. Many of the other results were omitted from the sample, so actives are more common in it than they were.

Assay: qHTS Assay for Lipid Storage Modulators in Drosophila S3 Cells;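 on cell number change: cells counted by Cell Tracker Red CMTPX staining in the red channel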
Details: BODIPY lipid droplet fluorescence, 18-24 h, cells fed with added oleic acid; cell number change: measured here: cell count max response; series mostly up to 46.1 µM
Summary of the method: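 Drosophila S3 cells loaded with oleic acid (400 uM, as added) and compounds at several concentrations; lipid droplets imaged by 488-nm laser-scanning cytometry, 500–530 nm intensity and object ratio to cell channel. Percent activity normalized to 20 uM Triacsin C.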
Potency means the concentration at half of the fitted maximal effect.

Structure (SMILES) | Potency | cell number change
FC(F)(F)c1cccc(-c2ccn3ncnc3n2)c1 | inactive | 16.1%
CC(=O)NS(=O)(=O)c1ccccc1 | inactive | -6.94%
O=C(N=Nc1c(O)[nH]c2ccccc12)c1cccs1 | inactive | -7.18%
O=C1c2ccccc2C(=O)C1c1ccccn1 | inactive | 7%
Cc1cc(=O)n2nc(N3CCC(C(=O)N4CCN(c5ccccc5)CC4)CC3)sc2n1 | inactive | 
CCc1nc(SCC(=O)Nc2ccc(F)cc2)c2c(=O)n(C)c(=O)n(C)c2n1 | inactive | 7.11%
COc1ccc(Cc2noc(CN3CCCN(Cc4ccc(F)cc4)CC3)n2)cc1OC | inactive | -12.5%
Cc1nccc2[nH]c(=O)c(C(=O)NC3CCCCC3C)cc12 (stereo not given) | inactive | 3.44%
COc1ccc(C)cc1S(=O)(=O)N(CC(=O)Nc1cccc([N+](=O)[O-])c1)c1cc(C)cc(C)c1 | inactive | 
CCN(c1ccc(NC(=O)COC(=O)c2ccc(C)c(S(=O)(=O)N3CCOCC3)c2)cc1)C(C)C | 23.1 µM (active) | -6.95%
CCN(CC)C(=O)c1sc2nc(-c3cccs3)cc(-c3ccc(Cl)cc3)c2c1N | 20.6 µM (active) | 23.2%
Cc1ccccc1-c1nnc(SCC(=O)N2CCCC2)o1 | inactive | 9.17%
Cc1onc(C(=O)N2CCN(C(c3ccccc3)c3ccccc3)CC2)c1[N+](=O)[O-] | inactive | 3.65%
O=C(Cc1ccccc1[N+](=O)[O-])NCCc1ccc(F)cc1 | inactive | 16.5%
O=C(O)COc1ccc2oc3c(c2c1)CCCC3 | inactive | 21.3%
CC(=O)c1cccc(NC(=O)c2cc(C)no2)c1 | inactive | 5.99%
CC[C@@H](NS(=O)(=O)c1ccc(C)cc1)C(=O)Oc1ccc2c3c(c(=O)oc2c1)CCC3 | inactive | 4.66%
O=C(Nc1nncs1)c1cccc(S(=O)(=O)N2CCOCC2)c1 | 23.1 µM (active) | -2.32%
O=C(NCCCCO)c1ccc2c3c(cccc13)CC2 | inactive | -6.57%
Cc1nnsc1C(=O)N1CCN(c2ccc(F)cc2)CC1 | inactive | 6.97%
CCCC(C)c1nnc(NC(=O)C2CCCO2)s1 (stereo not given) | inactive | 
Cc1ccc(C2(c3noc(CN4C[C@@H](C)O[C@@H](C)C4)n3)CCCC2)cc1 | inactive | -4.24%
Cc1ccc(CC(=O)Nc2ncc([N+](=O)[O-])s2)cc1 | inactive | 2.17%
Cc1ccc(OCC(=O)Nc2ccc(S(=O)(=O)N3CCOCC3)cc2)c(C)c1 | inactive | 25.8%

Structure (SMILES) | Potency | cell number change
CCc1cc(=O)oc2cc(C)cc(OC(C)C(=O)NC3CC(C)(C)NC(C)(C)C3)c12 (stereo not given) | inactive | 17.3%
CCOC(=O)c1cc2c(=O)n3cccc(C)c3nc2n(CCCOC)c1=NC(=O)c1cccnc1 | inactive | -8.27%
CCN(c1ccccc1)S(=O)(=O)c1c[nH]c2ccc([N+](=O)[O-])cc12 | 5.8 µM (active) | -8.56%
COc1ccccc1N(CC(=O)Nc1ccccc1C(=O)N1CCCC1)S(C)(=O)=O | 18.4 µM (active) | 1.61%
Cc1ccc(NC(=O)C2CCN(S(C)(=O)=O)CC2)cc1 | inactive | 1.04%
CC(Oc1cc2oc(=O)c3c(c2cc1Cl)CCC3)C(=O)NCCCN1CCOCC1 (stereo not given) | inactive | 14.5%
CC(C(=O)NC1=NCCS1)N1C(=O)c2ccccc2C1=O (stereo not given) | inactive | -6.04%
O=C(c1ccncc1)N1CCN(C(=O)c2cccc3ccccc23)CC1 | inactive | 6.28%
CCCOc1ccc(CCC(=O)O)cc1 | inactive | 1.83%
COc1ccc(CCNS(=O)(=O)c2c(C)[nH]c(C)c2C(=O)N2CCCCC2)cc1OC | inactive | -25.1%
COc1ccccc1NS(=O)(=O)c1cccc(C(=O)NNC(=O)C(NC(N)=O)C(C)C)c1 (stereo not given) | inactive | -2.91%
Cc1c(OC(C)C(=O)NCc2ccccn2)ccc2c3c(c(=O)oc12)CCC3 (stereo not given) | 11.6 µM (active) | -27.2%
CC(C)(C)n1nc2c(c1NC(=O)c1ccc(Br)o1)CS(=O)C2 (stereo not given) | inactive | 12.2%
CCOc1ccc(CCNC(=O)c2ccc(OCc3c(C)noc3C)cc2)cc1OCC | 11.6 µM (active) | 14.1%
C=CCn1c(SCC(=O)NC(=O)c2cccc([N+](=O)[O-])c2)nnc1-c1ccccc1F | inactive | -9.47%
CCC(=O)Nc1cc(=O)[nH]c2ncnn12 | inactive | -14.7%
N#C/C(=C\c1ccccc1Cl)C(=O)Nc1ccccn1 | 25.9 µM (active) | 7.44%
Nc1nnnn1CC(=O)OCc1cccc(Br)c1 | 2.06 µM (active) | 4.89%
Cc1cccc(-n2ncc3c2CCCC3NC(=O)CCN2CCCCO2)c1C (stereo not given) | inactive | -4.74%
CCCC(=O)NC(=S)Nc1ccc(C(C)=O)cc1 | inactive | -4.91%
COc1ccc(CNC(=S)Nc2ccccc2)cc1Cl | inactive | 0.106%
CCCNC(=O)c1ccccc1NC(=O)CN(c1ccccc1)S(=O)(=O)N(C)C | inactive | -16.1%
O=C(COC(=O)c1nc(Cl)ccc1Cl)NC1CCCCCC1 | inactive | 
COc1ccc(N=C2S/C(=C\c3cc(C)n(C)c3C)C(=O)N2C)cc1 | inactive | 20.4%

Structure (SMILES) | Potency | cell number change
O=C(CS(=O)(=O)c1ccccc1)Nc1ncc([N+](=O)[O-])s1 | inactive | -6.25%
Cc1ccc(S(=O)(=O)Nc2nnc(CC(C)(C)C)s2)cc1 | inactive | -2.43%
CCOc1ccc(N(CC(=O)Nc2ccc(C)cc2)S(=O)(=O)c2c(C)[nH]c(=O)[nH]c2=O)cc1 | inactive | -18.6%
O=C(COc1ccccc1[N+](=O)[O-])Nc1cc(C(=O)O)cc(C(=O)O)c1 | inactive | -6.55%
COc1ccc2c(=O)c3ccccc3oc2c1 | inactive | -11.6%
CCc1nnc(NC(=O)CSc2nc3ccccc3o2)s1 | inactive | 
CCc1ccc(N(CC(=O)O)S(=O)(=O)c2c(C)noc2C)cc1 | inactive | 7.92%
COc1ccc(NC(=O)C(c2ccc(OC)cc2)N(C)C(=O)Cc2cccs2)cc1 (stereo not given) | inactive | 9.03%
COc1cc(C(=O)Nc2ccccc2C(=O)NCc2cccnc2)cc(OC)c1OC | inactive | -22.9%
CCCN(CCC(=O)Nc1ccccc1F)CC1CC1 | inactive | 22.5%
CC(=O)Nc1cccc(NC(=O)C(C)N2c3cccc4cccc(c34)S2(=O)=O)c1 (stereo not given) | inactive | 20.8%
Cc1ccc(C)c(NC(=O)COc2coc(CN3CCc4ccccc4C3)cc2=O)c1 | 6.51 µM (active) | -25.7%
CC(=O)c1cccc(NC(=O)/C=C/c2ccc([N+](=O)[O-])s2)c1 | inactive | -6.6%
COc1ccc(NC(=O)C2C3C=CC4(O3)C2C(=O)N(CCN2CCCCC2)C4C(=O)NC2CCCC(C)C2C)cc1 (stereo not given) | 0.92 µM (active) | 27%
CC(=O)Nc1ccc(S(=O)(=O)NCC(=O)OCC(=O)N2CCCc3ccccc32)cc1 | inactive | -6.74%
O=C(CNS(=O)(=O)c1ccccc1)OCC(=O)c1ccc(F)cc1 | inactive | 14.3%
O=C(CNc1cccc(S(=O)(=O)N2CCCC2)c1)Nc1cccc(Br)c1 | inactive | 14.3%
COc1ccc(O)c(-c2cc(-c3ccccc3Cl)[nH]n2)c1 | 3.66 µM (active) | -20.4%
CCOc1ccccc1NC(=O)CSc1n[nH]c(N)n1 | inactive | 13.9%
O=C(Cc1ccccc1)NNC(=O)c1ccc(NC(=O)c2ccccc2)cc1 | inactive | 27.8%
O=C(O)CCCCCCCCCC(=O)c1cccs1 | inactive | -19.9%
CCOc1ccc(/C=N/NC(=O)c2cc3ccccc3cc2OC)cc1 | inactive | 
NC(=O)COc1c(-c2ccccc2)oc2ccccc2c1=O | inactive | 0.203%
O=S(=O)(c1cccc2cccnc12)N(CCO)CCO | inactive | -16.7%

Structure (SMILES) | Potency | cell number change
O=C(CN1CCCCC1)Nc1cccc(Br)c1 | 23.1 µM (active) | -14.8%
CCC(=O)NC(=S)Nc1ccc(NC(=O)c2ccc([N+](=O)[O-])cc2Cl)cc1 | inactive | -6.05%
CCC(=O)Nc1c2c(nn1-c1ccc(OC)cc1)CS(=O)C2 (stereo not given) | inactive | -17%
COC(=O)c1c(NC(=O)CC2Nc3ccccc3NC2=O)sc(C)c1C (stereo not given) | inactive | 18.7%
CS(=O)(=O)c1ccc(S(=O)CC(=O)OCc2ccccc2)c([N+](=O)[O-])c1 (stereo not given) | 29.1 µM (active) | -65.2%
COc1ccc(-n2c(C)cc(C(=O)NC3CCCCC3)c2C)cc1 | inactive | -26.1%
COc1ccc(OC)c(NC(=O)NCCCCc2ccccc2)c1 | 2.91 µM (active) | -13.4%
COc1ccccc1N1CCN(CC(=O)Nc2ccnn2C2CCCC2)CC1 | inactive | 1.72%
Cc1c(N=Cc2ccccn2)c(=O)n(-c2ccccc2)n1C | 16.4 µM (active) | -11.2%
O=C(CCCN1C(=O)/C(=C/c2cccs2)SC1=S)NNC(=O)c1ccncc1 | inactive | 21%
Cc1ccc2nc(-c3cccc(S(=O)(=O)N4CC(C)OC(C)C4)c3)cn2c1 (stereo not given) | 16.4 µM (active) | -15.5%
O=C(NCc1cccc(C(F)(F)F)c1)C1CCCN(c2ncccn2)C1 (stereo not given) | inactive | 23.6%
Cc1cccc(N2CCN(C(=O)c3ccc(CS(=O)Cc4ccc(Cl)cc4)o3)CC2)c1C (stereo not given) | inactive | -21%
CCOc1cc(/C=C2\SC(=Nc3ccc(F)cc3)N(c3ccc(F)cc3)C2=O)ccc1OCC(=O)O | inactive | -5.36%
Cc1cc(-c2ccc(S(=O)(=O)N3CCN(c4ccc(F)cc4)CC3)s2)on1 | inactive | 5.9%
COc1cccc(CN2CCNC(=O)C2CC(=O)NCc2cn3cccc(C)c3n2)c1OC (stereo not given) | inactive | -8.41%
Cc1ccc(S(=O)(=O)N2CCC(C(=O)Nc3nnc(C4CCCC4)s3)CC2)cc1 | inactive | 5.99%
O=S(=O)(c1ccc(OCc2ccc(Br)cc2)cc1)N1CCOCC1 | inactive | -10.6%
COC(=O)Cn1c(C(F)(F)F)nc2ccccc21 | inactive | -24.1%
COc1ccc2[nH]c3c(=O)n(CCCC(=O)NC4CCC(C)CC4)c(=S)[nH]c3c2c1 (stereo not given) | 2.31 µM (active) | 6.49%
COc1ccc(CCN2C(=O)/C(=C\c3ccco3)SC2=S)cc1OC | inactive | -20.3%
